# Assay results from paper PMC7819943, “Rice protein-binding microarrays: a tool to detect cis-acting elements near promoter regions in rice”.
# Whole data set: some 68,000 sequences, median “fluorescence intensity (a.u.)” near 9,100, cut for the highest 2% near 16,000. For the sample, the highest values were picked, then their nearest neighbours and some sequences at random.
# Target: OsWRKY34 (Oryza sativa, UniProt Q0JBA9 1-250)
# Assay: protein-binding microarray (RPBM); PBS, 2% BSA, 51.3 ng/ul salmon testes DNA, 50 uM zinc acetate, 200 nM TF, 25 C, 1 h; high values mean tight binding
# Settings: protein: recombinant; tags: N-terminal polyhistidine and DsRed monomer fusion (pET32a); label: CyDye5-dUTP incorporated in the synthesized complementary strand; 3' TTTTT single-stranded linker to array surface; dsDNA, one strand shown
# How it was run: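 The binding signal is fluorescence intensity per feature, in arbitrary units, read on an Axon 4000B scanner. Polyhistidine- and DsRed-tagged transcription factors (N-terminal fusions) from E. coli BL21-CodonPlus were purified on Ni–NTA and applied at 200 nM for 1 h at 25 °C to a double-stranded, BSA-blocked custom Agilent array in buffer with 50 µM zinc acetate.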
# Chain of OsWRKY34 (Q0JBA9 entry or part of it): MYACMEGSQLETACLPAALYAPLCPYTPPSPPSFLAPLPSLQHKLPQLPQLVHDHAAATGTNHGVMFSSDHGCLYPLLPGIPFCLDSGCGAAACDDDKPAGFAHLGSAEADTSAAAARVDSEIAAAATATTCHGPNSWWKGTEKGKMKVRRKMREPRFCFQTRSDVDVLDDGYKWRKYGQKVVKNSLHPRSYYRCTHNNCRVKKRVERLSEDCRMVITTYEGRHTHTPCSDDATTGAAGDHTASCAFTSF
row,Sequence,binding signal
1,GGTTGGTGGCGGTGGGCCGGTGGCGGCTCGGTGGCGGAGCCGGAGTCACCTAGTGCAG,10200 fluorescence intensity (a.u.)
2,GTTTTGACTTTTTTTTCTAATAAAATTTCTTTTATGTTTGCGGAGTCACCTAGTGCAG,18600 fluorescence intensity (a.u.)
3,GCGGTTGGGTTTGTGTGGTTTTTTTTGAAGGCGGAGTTGTCGGAGTCACCTAGTGCAG,12100 fluorescence intensity (a.u.)
4,CACCACCCCGGCCGCTTCCGCCACTTCACTCCACTCCACACGGAGTCACCTAGTGCAG,13200 fluorescence intensity (a.u.)
5,CCGTGGTTGGGGTGGTGGGCCGGGGTGTTACGTTAATGGGCGGAGTCACCTAGTGCAG,16500 fluorescence intensity (a.u.)
6,GTGGCGTCAAAGTATTGAGGGCGGGGATGCGGCCACCGTACGGAGTCACCTAGTGCAG,8640 fluorescence intensity (a.u.)
7,CCGTTTCATATTTAAATTGTTTTGACTTTTTTATAGTTAACGGAGTCACCTAGTGCAG,8140 fluorescence intensity (a.u.)
8,TGATTTGCGCGAGGGTTTGGTTTGGTTTGGTTTGAGTCGACGGAGTCACCTAGTGCAG,19200 fluorescence intensity (a.u.)
9,TTTCTTCATTTCATGATTGTATATTCTGGTGTTTTTGTGGCGGAGTCACCTAGTGCAG,9250 fluorescence intensity (a.u.)
10,ATTACCCTAATCATCATTCATTCATGTATAGCTCATCCTACGGAGTCACCTAGTGCAG,8810 fluorescence intensity (a.u.)
11,CCGTTTCGAAATGTTTACACCGTTGACTTTTTAGCACATGCGGAGTCACCTAGTGCAG,30100 fluorescence intensity (a.u.)
12,GATTGCTTTGTGGGTGTATGGTTCATCTTCAATGGTTTACCGGAGTCACCTAGTGCAG,8030 fluorescence intensity (a.u.)
13,GTTTTGACTTTGGTCAAAGTCAAACTAATTCAAGTTAGACCGGAGTCACCTAGTGCAG,17600 fluorescence intensity (a.u.)
14,GGTGGTCGGGGCTCTGACGCGGCGGGGCGGCGGAGGTGGTCGGAGTCACCTAGTGCAG,10800 fluorescence intensity (a.u.)
15,GTACATGCATTATCCATATCTCTAAATTTAGCAATCACTTCGGAGTCACCTAGTGCAG,9480 fluorescence intensity (a.u.)
16,TTGCTTTCCTTGGCCTCACGCTTGTTCCATGTTAGTTCGACGGAGTCACCTAGTGCAG,16100 fluorescence intensity (a.u.)
17,GCCTCGTCCACTCCACCACGCCGCCGAAAGCCGCAACTCTCGGAGTCACCTAGTGCAG,9580 fluorescence intensity (a.u.)
18,AGCGCGCGCAGCTTTGCAGGCGTGGTCGGGGTCGTTGTGCCGGAGTCACCTAGTGCAG,9700 fluorescence intensity (a.u.)
19,CTATCGTCATCCTCGCGATCGCCGCATTCATCCATCCACTCGGAGTCACCTAGTGCAG,12800 fluorescence intensity (a.u.)
20,GGGTGGAGGAGGTGGGGAGGCCGGCGAGACTCATGTGCGGCGGAGTCACCTAGTGCAG,13100 fluorescence intensity (a.u.)
21,AACTTTCTCCCACCGGCCACCGCGCGTCTCTTGCCACGACCGGAGTCACCTAGTGCAG,12200 fluorescence intensity (a.u.)

row,Sequence,binding signal
1,CGGCGGGTTAGGGTTTGGGGTTGGGGTAAGGATAGGAGGGCGGAGTCACCTAGTGCAG,14200 fluorescence intensity (a.u.)
2,CCGTCGATTTGGTTGGTTGGTTGATCGGCGGCGAGGAGGGCGGAGTCACCTAGTGCAG,11400 fluorescence intensity (a.u.)
3,CTGAGAATTTAGGACCTGATCACTTTTATGACATTTTCAACGGAGTCACCTAGTGCAG,8610 fluorescence intensity (a.u.)
4,GCAGGCGGCGGAGGATTTTTGGGAGGGGAAAACGGCGAGTCGGAGTCACCTAGTGCAG,8540 fluorescence intensity (a.u.)
5,AAAGGTGAGTAGTGGTTTCTGGGTTGCGTCTCCCTTTTTCCGGAGTCACCTAGTGCAG,12600 fluorescence intensity (a.u.)
6,CGGAGGGGTTGGGCTTGCGGGCGGCGTGTACCTTGTGCACCGGAGTCACCTAGTGCAG,9410 fluorescence intensity (a.u.)
7,CGCAGAATCACAGTTTTTCTTCATCTCCGGCAAGGGTAATCGGAGTCACCTAGTGCAG,8960 fluorescence intensity (a.u.)
8,GCTCCGACTCCCTGTTTCCTGGTCCTCTTTTACACCGGCTCGGAGTCACCTAGTGCAG,15100 fluorescence intensity (a.u.)
9,TCACTCATGCAGAGTCACAGCTTGTATAGTTGTAATGCATCGGAGTCACCTAGTGCAG,9000 fluorescence intensity (a.u.)
10,TTCTTTGGATTTGATTGGTGCCGCCTTTTTTCGCTATTGACGGAGTCACCTAGTGCAG,15600 fluorescence intensity (a.u.)
11,ATATAGGGGTTGGTCTTCCACGTCAAATTTGGGGTAGATACGGAGTCACCTAGTGCAG,10200 fluorescence intensity (a.u.)
12,GAAATATTTGACACCGTTGACTTTTTAGCATATGTTTGACCGGAGTCACCTAGTGCAG,30700 fluorescence intensity (a.u.)
13,AATCACCTCCCTTATCTTACCTGCATGACAAATGCCTCGACGGAGTCACCTAGTGCAG,8590 fluorescence intensity (a.u.)
14,TTGATTTCTCTGAGTTTGTGTTCTTGGCATCATCATCATTCGGAGTCACCTAGTGCAG,11400 fluorescence intensity (a.u.)
15,CACCTTTTTTTAATTTTTTGGTTTCCAATTTTTATTTTTTCGGAGTCACCTAGTGCAG,10900 fluorescence intensity (a.u.)
16,CCTCTCACTGCTAGTGCCCCACACCGTTCTTCGCTGCCCACGGAGTCACCTAGTGCAG,11800 fluorescence intensity (a.u.)
17,AGCAGAGATTTTTACCACGTGTCTCAACAAATAGCCACATCGGAGTCACCTAGTGCAG,8050 fluorescence intensity (a.u.)
18,CCTGTAATACTCTCTCCGTCTATAAATATTTGACGCCGTTCGGAGTCACCTAGTGCAG,8560 fluorescence intensity (a.u.)
19,ATTATATGCTAATTACTTTCTCGTTTTACGTACACCAACTCGGAGTCACCTAGTGCAG,8420 fluorescence intensity (a.u.)
20,GCTTCACCTTCGGCTTCGACTTCGGCTTCGTTTCCTCTTCCGGAGTCACCTAGTGCAG,18600 fluorescence intensity (a.u.)
21,GATTCATACAATTGTATGGTGTTAACATGGCGATTTTTTGCGGAGTCACCTAGTGCAG,9120 fluorescence intensity (a.u.)
